± gives the standard deviation. Whole data set: some 3,000 sequences, median “pre-steady-state target cleavage rate” near 0.0079, cut for the highest 2% near 0.2. This excerpt belongs to a sample that is enriched for the highest values.

This test deals with MILI (PIWIL2) piRISC loaded with piRNA #2 (26 nt). The test is described as follows: pre-steady-state target cleavage rate (min^-1); MIWI and MILI are mouse PIWI proteins and EfPiwi is from a freshwater sponge; tags in brackets are library labels; higher = faster piRNA-guided slicing of the target. As to conditions: guide: piRNA #2 5'p-UUAGGUAACCCAGUAGAUCCAGAGGA; auxiliary factor: 500 nM mouse GTSF1. The procedure:
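Cleave-'n-Seq: a library of target RNAs (target site embedded in constant flanks, ACAGCATTCCGCGTTAGTGATATCCG... 5' flank; DNA-blocked outside the site) at 0.1 nM was incubated with 1 nM active mouse MILI or MIWI piRISC (synthetic 5'-monophosphorylated piRNA guide) with or without 500 nM mouse GTSF1 at 33 °C for 1 min to 16 h. Uncleaved targets were sequenced and normalised to non-target controls, and the pooled three trials were fitted to a burst-and-steady-state model to give the pre-steady-state cleavage rate (min^-1; k3 is constrained to at most 1e-4). Sequence is the target site only; target names encode pairing extent (gX:gY) and contiguous / 1-mismatch / 2-mismatch / bulge geometry. Fits with R² ≤ 0 are excluded.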
“CUUAAGGAGAGGAUCUACUGGGUUACCUAA [g2:g20:cont:t1A]”: the “pre-steady-state target cleavage rate” value came out at 0.0156 ± 0.0072.
The value for CUUAAGCCUCUGGAUCUACUGGGUUACCUAA was 0.146 ± 0.043; that for CUUAUCCUCUGGACCUACUGGGUUACCUAA was 0.0996 ± 0.024; that for CUUAAGGUCUGCAUCUACUGGGUUACCUAA was 0.0733 ± 0.018.
For the sequence CUUAUCCUCUGAAUCUACUGGGUUACCUAA, the “pre-steady-state target cleavage rate” value was found to be 0.109 ± 0.023.
The result for CUUAAGCCCUGGAUCUACUGGGUUACCUAA reads 0.202 ± 0.041; that for CUUAAGGUCUGGAUCUACUGGGAAACCUAA, 0.0107 ± 0.0055.
For the sequence CUUAUGCUCUGGAUCUACUGCGUUACCUAA, the “pre-steady-state target cleavage rate” value is 0.0127 ± 0.0036.
In the case of CUUAUCCUCUGGAUCAACUGGGUUUCCUAA, the “pre-steady-state target cleavage rate” value came out at 0.199 ± 0.072.
The value for CUUAAGGACAGGAUCUACAGGGUUACCUAA was 0.0375 ± 0.014; that for CUUAACCACUGGAUCAACUGGGUUACCUAA was 0.0515 ± 0.014.
On to CUUAUCCUCUGGAGCUACUGGGUUACCUAA, for which the “pre-steady-state target cleavage rate” value was 0.238 ± 0.052.
In the case of CUUAUCCUCUGUAUCUACUGGGUUACCUAA, the “pre-steady-state target cleavage rate” value is 0.0865 ± 0.015.
Take CUUAAGCUCUGGAGCUACUGGGUUACCUAA: the “pre-steady-state target cleavage rate” value worked out at 0.0783 ± 0.014.
On to CUUAACCUCUGGAUCUACUGGGUUUCCUAA, for which the “pre-steady-state target cleavage rate” value worked out at 0.224 ± 0.062.
Consider CUUAAGCUCUGGAUUACUGGGUUACCUAA, for which the “pre-steady-state target cleavage rate” value came out at 0.0142 ± 0.0047.
For CUUAUCCACUGGAUCUACUGGGUUUCCUAA, the “pre-steady-state target cleavage rate” value was found to be 0.123 ± 0.034.
Turning to “CUUAACCUCUGGAUCUACUGGGUUACCUAA [g2:g25:cont:t1A]”, the “pre-steady-state target cleavage rate” value was 0.101 ± 0.02.
The value for CUUAAGCUCUGGAUCUACCGGGUUACCUAA was 0.0213 ± 0.0061; that for CUUAACCUUGGAUCUACUGGGUUACCUAA was 0.134 ± 0.041; that for “CUUAAGGAGACGAUCUACUGGGUUACCUAU [g2:g19:cont:t1U]” was 0.00667 ± 0.0036.
The value for CUUAACCUCUGGAUCUACUGGGUUACCUUA was 0.111 ± 0.026.
The value for CUUAAGCUCUGGUAUCUACUGGGUUACCUAA was 0.15 ± 0.038; that for CUUAUCCUCUGCUUCUACUGGGUUACCUAA was 0.157 ± 0.026; that for CUUAUCCUCUCGAUCUACUCGGUUACCUAA was 0.0053 ± 0.0015.
CUUAUCCUCUCGAUCUACUGGGUUACCAAA: the “pre-steady-state target cleavage rate” value turned out to be 0.13 ± 0.025.
On to CUUAAGGAGUGGAUCUACAGGGUUUCCUAA, for which the “pre-steady-state target cleavage rate” value stood at 0.056 ± 0.012.
The value for CUUAACCUCUGCAUCUACUGGGUUUCCUAA was 0.14 ± 0.059.
With CUUAUCCUCUGGUUCUACUGGGUUAGCUAA, the “pre-steady-state target cleavage rate” value worked out at 0.235 ± 0.069.
The result for CUUAAGGUCUGGGUCUACUGGGUUACCUAA reads 0.0913 ± 0.015; that for CUUAAGCUCUGGAUCUACUGGGUUAGCUAA, 0.094 ± 0.018.
In the case of CUUAUCCUCUGGAUCUCCUGGGUUACCUAA, the “pre-steady-state target cleavage rate” value stood at 0.459 ± 0.18.
On to CUUAACCUCUGGUUCUACUGGGUAACCUAA, for which the “pre-steady-state target cleavage rate” value came out at 0.14 ± 0.044.
Take CUUAUCCUCUGGAUCUUCUGGGUUACCUAA: the “pre-steady-state target cleavage rate” value was 0.105 ± 0.019.
As for CUUAACCUCUGGUAUCUACUGGGUUACCUAA, the “pre-steady-state target cleavage rate” value stood at 0.584 ± 0.19.
As to CUUAAGCUCUGGAUCUACUGGGUUACGUAA, the “pre-steady-state target cleavage rate” value came out at 0.0464 ± 0.011.
Consider CUUAAGGACUGGAUCUACGGGGUUACCUAA, for which the “pre-steady-state target cleavage rate” value was found to be 0.0466 ± 0.013.
The result for CUUAAGGUCUGGAUGUACUGGGAUACCUAA reads 0.0141 ± 0.01; that for CUUAACCACUGGUUCUACUGGGUUACCUAA, 0.112 ± 0.019; that for CUUAACACUCUGGAUCUACUGGGUUACCUAA, 0.0824 ± 0.024.
CUUAUACUCUGGAUCUACUGGGUUACCUAA: the “pre-steady-state target cleavage rate” value was 0.0651 ± 0.014.
As for CUUAUCCUCUGGAUCUACUGGGUUCCCUAA, the “pre-steady-state target cleavage rate” value was 0.321 ± 0.13.
With CUUAAGGUCUGGAUCUACUGGGUUACCUUAA, the “pre-steady-state target cleavage rate” value was 0.0607 ± 0.015.
As to CUUAAGGAGAGGAAUCUACUGGGUUACCUAA, the “pre-steady-state target cleavage rate” value worked out at 0.00399 ± 0.0036.
CUUAUCCUCUGGAUCUACUGGGUUACCUUA: the “pre-steady-state target cleavage rate” value was found to be 0.13 ± 0.026.
With CUUAAGGAGACCUAGUACGGGUUACCUAA, the “pre-steady-state target cleavage rate” value is < 0.0001.
The result for CUUAACCUCUGGAACUACUGGGUUACGUAA reads 0.118 ± 0.051.
As to CUUAACCUCUGGUUCUACUGGGUUUCCUAA, the “pre-steady-state target cleavage rate” value amounted to 1.67 ± 0.98.
On to CUUAUCCUCUGGAUCUACUGGGUUAUCUAA, for which the “pre-steady-state target cleavage rate” value was determined as 0.0884 ± 0.015.
On to CUUAACCUCUGGGUCUACUGGGUUACCUAA, for which the “pre-steady-state target cleavage rate” value is 0.169 ± 0.029.
Take CUUAUCCUCUGGAACUACUGGGUUACCUAA: the “pre-steady-state target cleavage rate” value is 0.188 ± 0.042.
As to CUUAUCCUCUGGUUCUACUGGGUUACGUAA, the “pre-steady-state target cleavage rate” value is 0.634 ± 0.25.
On to CUUAUCCUCUGGAACUACUGGGUUAGCUAA, for which the “pre-steady-state target cleavage rate” value is 0.0654 ± 0.021.
As to CUUAAGGACUGGAUCUACUGGGUUACCUUAA, the “pre-steady-state target cleavage rate” value stood at 0.0243 ± 0.014.
CUUAAGCUCUCGGAUCUACUGGGUUACCUAA: the “pre-steady-state target cleavage rate” value came to 0.064 ± 0.015.
In the case of CUUAAGGAGACCUAGAUCUGGGUAACCAAA, the “pre-steady-state target cleavage rate” value was < 0.0001.
For the sequence CUUAAGGACUGGAUCUACUGGGUAUACCUAA, the “pre-steady-state target cleavage rate” value is 0.0248 ± 0.016.
The value for CUUAUCCUCUCCUUCUACUGGGUUACCUAA was 0.106 ± 0.023; that for CUUAUACCUCUGGAUCUACUGGGUUACCUAA was 0.251 ± 0.058.
As for CUUAUCCUCUGGAUGUACUGGGUUACCUAA, the “pre-steady-state target cleavage rate” value came to 0.108 ± 0.022.

The record behind these values is the supplement of paper PMC10338343.
